Data reported in PubChem BioAssay AID493203 (National Center for Advancing Translational Sciences (NCATS), 2011).
Results filed as inconclusive are left out. Activity calls are given as the source filed them. Calls follow the shape of the dose curve; as a rule, active = well fitted activation curve with a large enough effect; inconclusive = small, poorly fitted or top-dose-only effect; inactive = flat fitted curve, though single readings scatter.

Assay: qHTS Assay for NPC1 Promoter Activators: Initial hit validation from the primary screen
Details: Huh7 NPC1 promoter-luciferase reporter, luminescence, 24 h; series mostly up to 46.1 µM
Outline: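 Huh7 cells stably carrying NPC1 promoter-luciferase, 1500 cells per well in OP-MEM I with 10% FBS; compounds added after 2 hours and incubated 24 hours at 37C. Luminescence read 10 minutes after Amplite luciferase reagent.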
Potency is read from the fitted curve at half-maximal effect.

Potency, inactive:
COc1ccc(NC(=O)Nc2ccc(Cc3ccncc3)cc2)cc1OC
COc1ccc(C2(CNC(=O)/C=C/c3ccco3)CCCC2)cc1OC
Cc1ccc(C(=O)Nc2nnc(S(=O)(=O)N3CCOCC3)s2)cc1
OCCC1CN(Cc2nc3ccccc3s2)CCN1C1CCCC1 (centres undefined)
O=C(CCc1cccc(Cl)c1)NC1CCCN(Cc2ccccc2F)C1 (centres undefined)
CC1CC(C)CN(CC(=O)N2CCOCC2)C1 (centres undefined)
CC1CN(C(=O)c2ccncc2)CC(C)O1 (centres undefined)
O=C(NCCc1c[nH]c2ccccc12)C(=O)NCC(c1ccco1)N1CCN(c2ccccc2F)CC1 (centres undefined)
COc1ccc(-c2csc(N(CCCN(C)C)C(=O)c3ccccc3C)n2)cc1
NNC(=O)c1cccc(S(=O)(=O)Nc2cc(Cl)ccc2Cl)c1
O=[N+]([O-])c1cnccc1Nc1ccc(F)cc1
CCCOC(=O)Cn1cnc2scc(-c3ccc(OC)cc3)c2c1=O
CN(C)C(CNC(=O)CNC(=O)c1ccc2ccccc2c1)c1ccccc1 (centres undefined)

Potency, active:
O=C(CSc1nnc(-c2ccc([N+](=O)[O-])cc2)o1)Nc1ccccn1 628 nM
CC(=O)Nc1ccc(-c2csc(Nc3ncccn3)n2)cc1 499 nM
Cc1nnc2n(c1=O)N=C(c1ccc(Cl)cc1)CS2 1120 nM
Cc1ccc2c(c1)sc1nc(=O)n(-c3ccccc3)c(=O)n12 705 nM
O=C(CSc1nnc(-c2ccccn2)o1)Nc1ccccc1Cl 1250 nM
Cn1c(SCc2ccccc2)nnc1-c1cnccn1 15800 nM
